Source: paper PMC4336329 (PLoS ONE, 2015)
Screen size: about 310,000 compounds; about 14,000 (4.5%) showed an effect of 50% or more. Effects have a minus sign here. This is one part of a sample in which strong results are shown more often than they occur.

Each molecule was assayed against human ether-à-go-go-related gene (hERG) potassium channel (human, UniProt Q12809) (assay: primary screen, population patch clamp on CHO cells stably expressing hERG; higher = less effect of the substance).
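Also: peak tail current of the secondary pulse compared with the same well before compound.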

human ether-à-go-go-related gene (hERG) potassium channel, sequence (Q12809 whole entry, looked up): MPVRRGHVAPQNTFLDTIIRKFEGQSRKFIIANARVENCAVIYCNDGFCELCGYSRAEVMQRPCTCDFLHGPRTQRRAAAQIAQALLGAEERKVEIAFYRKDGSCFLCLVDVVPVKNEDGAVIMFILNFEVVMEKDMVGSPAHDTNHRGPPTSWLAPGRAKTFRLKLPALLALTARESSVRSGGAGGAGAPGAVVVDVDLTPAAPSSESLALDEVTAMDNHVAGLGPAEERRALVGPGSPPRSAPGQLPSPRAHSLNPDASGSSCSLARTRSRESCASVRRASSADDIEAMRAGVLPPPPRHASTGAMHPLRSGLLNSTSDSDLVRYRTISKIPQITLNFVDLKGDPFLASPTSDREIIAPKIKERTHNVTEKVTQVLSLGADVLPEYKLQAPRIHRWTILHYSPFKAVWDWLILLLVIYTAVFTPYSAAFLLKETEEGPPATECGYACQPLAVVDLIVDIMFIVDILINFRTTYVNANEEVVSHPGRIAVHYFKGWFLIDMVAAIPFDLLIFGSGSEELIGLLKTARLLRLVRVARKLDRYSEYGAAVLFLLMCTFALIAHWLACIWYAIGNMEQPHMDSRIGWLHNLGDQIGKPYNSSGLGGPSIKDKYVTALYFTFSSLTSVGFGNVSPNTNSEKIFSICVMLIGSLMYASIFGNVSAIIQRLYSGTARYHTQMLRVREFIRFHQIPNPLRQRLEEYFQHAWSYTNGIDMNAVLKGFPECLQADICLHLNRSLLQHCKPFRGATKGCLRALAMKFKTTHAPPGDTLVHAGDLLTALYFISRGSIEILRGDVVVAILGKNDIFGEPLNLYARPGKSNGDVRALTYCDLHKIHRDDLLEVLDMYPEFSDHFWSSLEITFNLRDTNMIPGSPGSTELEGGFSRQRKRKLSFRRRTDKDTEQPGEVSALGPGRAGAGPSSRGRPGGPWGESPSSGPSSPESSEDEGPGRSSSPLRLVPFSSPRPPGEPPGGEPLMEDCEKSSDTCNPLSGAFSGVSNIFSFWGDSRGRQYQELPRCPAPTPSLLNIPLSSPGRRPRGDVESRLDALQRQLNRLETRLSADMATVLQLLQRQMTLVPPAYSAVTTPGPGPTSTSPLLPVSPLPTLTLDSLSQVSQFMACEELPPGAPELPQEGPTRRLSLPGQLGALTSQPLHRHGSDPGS

| Compound | hERG current change (%, negative = inhibition) at 10uM |
| --- | --- |
| N/C(=N\OC(=O)Nc1ccccc1)c1ncc([N+](=O)[O-])s1 | -2.31% |
| CCOC(=O)c1ccc(NC(=O)Nc2ccon2)cc1 | 6.02% |
| CC(=O)Nc1ccc(NC(=O)CSc2ccc3nnc(-c4cccnc4)n3n2)cc1 | 2.95% |
| CCN(CC)CCCNC(=O)c1sc2nc(-c3ccc(F)cc3)cn2c1C | -71.1% |
| COc1ccc(CN2C3CCCC2CC(NC(=O)/C=C/c2ccccc2)C3)cc1 (stereo not shown) | -88% |
| CCC(Sc1ccc2nnc(-c3cccnc3)n2n1)C(=O)OC (stereo not shown) | -47% |
| Cc1ccc(C(=O)C[n+]2ccc3ccccc3c2)cc1.[Br-] | -33.6% |
| CCOCCn1c(SCc2ccc(C)cc2)nc2c1c(=O)[nH]c(=O)n2C | 14.5% |
| CCC(C)(C)n1nnnc1C(c1ccc2ncccc2c1)N1CCN(Cc2ccc3c(c2)OCO3)CC1 (stereo not shown) | -69.7% |
| Cc1ccc(C(=O)c2ccccc2C(=O)OCC(=O)NCCc2ccc(Cl)cc2Cl)cc1 | -9.96% |
| CC(=O)C1=C(O)C(=O)OC1c1ccc(Cl)cc1 (stereo not shown) | 7.92% |
| CCOC(=O)c1c(NC(=O)CN(C)C)sc(C(=O)N(CC)CC)c1C.O=C(O)C(=O)O | -17.6% |
| N=c1c2c3c(sc2ncn1CCN1CCOCC1)CCCC3 | -16.9% |
| CCCOc1ccc(C(C)=O)cc1CSc1nc(O)cc(=O)[nH]1 | 14.4% |
| CCNC(=O)CSc1nnc(-c2cc(-c3ccc(Cl)cc3)nc3ccccc23)o1 | -82.3% |
| NC(=O)c1ccsc1NC(=O)COC(=O)c1cnccn1 | 2.13% |
| COc1cccc(NC(=O)CSc2nnc(-c3ccco3)c(-c3ccco3)n2)c1 | -59.6% |
| O=C(CN1CCOCC1)Nc1ccc(N2CCN(c3ccccc3)CC2)c(F)c1 | 2.59% |
| Cc1cc(Cl)cc(C)c1OCCNCc1ccccc1.O=C(O)C(=O)O | -3.66% |
| Cc1ccc(OCC(=O)Nc2ccc(S(=O)(=O)Nc3ccccn3)cc2)cc1C | 24.4% |
| N=c1c2c(-c3ccccc3)c(-c3ccccc3)oc2ncn1Cc1ccco1 | 0.861% |

| Compound | hERG current change (%, negative = inhibition) at 10uM |
| --- | --- |
| O=C(C1CCCN(c2ncnc3c2nc2n3CCCCC2)C1)N1CCN(c2ccc(Cl)cc2)CC1 (stereo not shown) | -54.8% |
| COc1cccc(CN2CCCC(C(=O)c3ccc4c(c3)OCO4)C2)c1OC (stereo not shown) | -63.3% |
| O=C1c2ccccc2C(=O)N1CC(O)COc1ccc(Br)cc1 (stereo not shown) | -1.51% |
| CNC(=S)N(CCc1c(C)[nH]c2ccc(OC)cc12)Cc1cccnc1 | 9.25% |
| O=C(OCc1ccccc1)/C(=C/c1cccc([N+](=O)[O-])c1)NC(=O)c1ccco1 | -63.3% |
| O=C(N/N=C/c1cc([N+](=O)[O-])cc([N+](=O)[O-])c1O)C(O)(c1ccccc1)c1ccccc1 | -4.37% |
| O=C(O)c1ccc(CSc2nnc(-c3ccc(Cl)cc3)o2)cc1 | 26.5% |
| CCN1CCN(CC(=O)Nc2sc3c(c2C#N)CCC(C)C3)CC1 (stereo not shown) | -51.7% |
| O=C(Nc1cccc(C(F)(F)F)c1)C(Sc1cccc[n+]1[O-])c1ccccc1 (stereo not shown) | -42.7% |
| CC(=O)NCCn1c(C)cc2ccccc21 | -55.1% |
| O=C(NCc1ccc2c(c1)OCO2)C1CCN(S(=O)(=O)c2ccc(Br)s2)CC1 | -24% |
| O=C(C1COc2ccccc2O1)N1CCCC1 (stereo not shown) | 16.8% |
| COc1cc(OC)cc(C(=O)NC(=S)Nc2ccc3[nH]c(=O)[nH]c3c2)c1 | -27% |
| CN(CCCC(=O)NCCc1ccccc1)S(=O)(=O)c1ccc([N+](=O)[O-])cc1 | -37.6% |
| COc1ccccc1NC(=O)Cn1cnc2sc(C(=O)Nc3cc(OC)c(OC)c(OC)c3)c(C)c2c1=O | 27.8% |
| CSc1ncccc1C(=O)NCCc1ccccc1 | 7.94% |
| N#Cc1c(NC(=O)CSc2ncccn2)oc(-c2ccccc2)c1-c1ccccc1 | 25.2% |
| CCOc1cc(C(=S)N2CCCC2)ccc1OC(=O)Cc1ccc(F)cc1 | 7.36% |
| COC(=O)CNc1cc(S(=O)(=O)N2CCCCC2)ccc1Oc1cccc(C)c1 | -30.7% |
| CCn1cc(C(=O)NCC2CCCO2)c(=O)c2cc(S(=O)(=O)N3CCC(C)CC3)ccc21 (stereo not shown) | -28.1% |
| Brc1ccc(-c2ccccc2)cc1 | 0.132% |

| Compound | hERG current change (%, negative = inhibition) at 10uM |
| --- | --- |
| COc1ccccc1CNC(=O)Cn1c(=O)oc2cc(Cl)ccc21 | 0.41% |
| O=C(NCC(c1ccco1)N1CCc2ccccc2C1)C(=O)Nc1ccc(F)cc1F (stereo not shown) | -0.136% |
| CCN1CCN(c2nc3c(C)cccn3c(=O)c2/C=C(\C#N)S(=O)(=O)c2ccc(Cl)cc2)CC1 | -44.9% |
| CCc1ccc2[nH]c(C)c(CN3CCCCCC3)c(=O)c2c1 | -46.9% |
| CCOC(=O)CSc1nnc([C@H](Cc2ccccc2)NC(=O)OC(C)(C)C)o1 | -14.3% |
| O=C(c1ccc(NS(=O)(=O)c2cccs2)cc1)N1CCOCC1 | 14.4% |
| CC[C@@H](CCC=C(C)C)C(=O)N(Cc1ccccc1)c1ccccc1 | 3.94% |
| CC1CCN(S(=O)(=O)c2ccc(NC(=O)[C@@H]3CCCC[C@@H]3C(=O)O)cc2)CC1 | 9.64% |
| Cc1cc(S(=O)(=O)N2CCN(c3c(C)cccc3C)CC2)ccc1F | -4.1% |
| CCOc1ccc(NC(=O)CN2CCN(CC(=O)Nc3ccccc3OC)CC2)cc1 | -74.1% |
| CCOC(=O)c1ccoc1CSCc1ccc(C(=O)OC)o1 | 5.24% |
| Br.CCCN1CCc2cc(O)cc3c2[C@H]1Cc1ccc(O)c(O)c1-3.O | -57.8% |
| CCCn1c(=N)c(S(=O)(=O)c2ccccc2)cc2c(=O)n3ccccc3nc21 | -15.6% |
| COc1ccc(CCN(C)C(=O)C2CCCN(Cc3ccc(OC)c(OC)c3)C2)cc1OC (stereo not shown) | 9.21% |
| COc1cccc(C2CCCCN2Cc2nc(-c3ccc(C)o3)oc2C)c1 (stereo not shown) | -12.5% |
| CN(C)CCCN(C(=O)COc1ccc(Cl)cc1)c1nc2ccc(F)cc2s1.Cl | -21.4% |
| COc1ccccc1-c1c(C)nn2c(-c3ccccc3)cc(C)nc12 | 3.05% |
| Cc1cc(=O)cc(C)n1-c1ccc(F)cc1F | 0.384% |
| COC(=O)c1ccccc1NC(=O)C1CCCN(c2nnc(-n3cccc3)s2)C1 (stereo not shown) | -53% |
